High-throughput results from PubChem.
In the library only some 12% were active in any assay of this set; here they are far more common.
Sfp inh: Sfp phosphopantetheinyl transferase inhibition | Potency, µM, actives largely listed as inhibitors | Q9F4F7 | 310,000 compounds, 3.5% hits | Biochemical Sfp PPTase activity, qHTS;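 note: the enzyme is Sfp with the accession as filed and its product quenches rhodamine fluorescence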
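Buffer: 50 mM Hepes-Na pH 7.6, 10 mM MgCl2, 0.01% Nonidet P-40, 0.01% BSA. Enzyme 15 nM, pre-exposed to compound 15 min; substrates then added and fluorescence change tracked over 30 min.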
JMJD2A Tudor inh: blocks the human JMJD2A Tudor domain. O75164. AlphaScreen JMJD2A-Tudor / H3K4me3 peptide binding. Potency, µM (series often up to 114 µM), usual class: inhibitors. 390,000 compounds, 4.4% hits. AID 504339; note: nearly all actives have a fitted effect of over 50% in size
G9a inh: G9a (human) methyltransferase inhibition; Q96KQ7; G9a H3K9 monomethylation, AlphaScreen, 2 h; Potency, µM (doses to about 102 µM), most hits filed as inhibitors; 350,000 compounds, 8.8% hits; note: nearly all actives have a fitted effect of over 75% in size
Target sequence (Q96KQ7 913-1193 limits assumed): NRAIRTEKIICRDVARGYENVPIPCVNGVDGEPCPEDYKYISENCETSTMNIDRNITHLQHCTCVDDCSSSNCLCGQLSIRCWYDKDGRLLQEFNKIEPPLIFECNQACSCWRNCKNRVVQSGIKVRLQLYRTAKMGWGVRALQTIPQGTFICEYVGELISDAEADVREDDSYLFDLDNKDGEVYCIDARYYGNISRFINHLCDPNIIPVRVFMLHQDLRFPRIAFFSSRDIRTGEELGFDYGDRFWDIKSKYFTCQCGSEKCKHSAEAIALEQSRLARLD
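G9a (20 nM) preincubated 15 min RT with compounds, then 500 nM biotinylated H3K9 peptide and 20 uM SAM added; 2 h RT reaction. Monomethyl-H3K9 product detected by AlphaScreen with anti-H3K9me1 antibody, streptavidin donor and anti-rabbit IgG acceptor beads.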
HP1b binding inh: inhibitors of HP1-beta chromodomain binding to methylated histone tails | AlphaScreen HP1-beta / biotin-H3K9me3 peptide binding | Potency, µM (series often up to 114 µM), hits mostly inhibitors | P83916 | 390,000 compounds, 0.56% hits | AID 540317; note: nearly all actives have a fitted effect of over 70% in size
Target sequence (P83916 whole entry, looked up): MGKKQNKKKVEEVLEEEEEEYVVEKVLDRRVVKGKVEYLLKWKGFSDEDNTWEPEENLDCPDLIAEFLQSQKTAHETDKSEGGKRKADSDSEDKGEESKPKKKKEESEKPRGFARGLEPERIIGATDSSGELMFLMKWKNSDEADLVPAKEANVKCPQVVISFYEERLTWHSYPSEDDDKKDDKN
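HP1-beta protein (50 nM final) preincubated 30 min at room temperature with biotinylated H3(1-18)K9me3 peptide (50 nM) in PBS pH 7.4, 0.01% Tween-20, then compound added for 30 min. AlphaScreen streptavidin donor/nickel chelate acceptor beads (10 ug/mL final), 30 min dark, luminescence read.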
BAZ2B inh: inhibitors of human BAZ2B bromodomain; Q9UIF8; AlphaScreen BAZ2B-H3K14Ac peptide displacement; Potency, µM (highest dose often 114 µM), usual class: inhibitors; 360,000 compounds, 4.4% hits; note: nearly all actives have a fitted effect of over 60% in size
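AlphaScreen displacement: compounds (up to 110uM) incubated 30 min at room temperature with a preformed 50 nM BAZ2B/50 nM biotinylated H3K14Ac peptide complex in PBS pH 7.4 with Tween-20. Donor and acceptor beads at 10 ug/mL final added, 20 min light-protected before reading.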
Numbers stand for hits; 0 = inactive; ? = inconclusive; - = no result given; ! = not confirmed by another sample; [ ] = another dose, or the depositor's remark. Calls come from the whole dose curve; as a rule, active = well fitted curve in the direction sought with a large enough effect; inconclusive = small, poorly fitted or top-dose-only effect, or another doubt; inactive = no such curve, though single readings can be large; an effect the other way counts as inactive or inconclusive.

SMILES | Sfp inh | JMJD2A Tudor inh | G9a inh | HP1b binding inh | BAZ2B inh
CCN(C(=O)c1nn(-c2ccc(OC)c(Cl)c2)c(=O)c2c1c1ccccc1n2C)c1cccc(C(F)(F)F)c1 | - | 0 | 0 | 0 | -
CCc1ccc(N(C(=O)CNC(=O)c2ccco2)C(C(=O)NC2CCCC2)c2cccnc2)cc1 (stereo not drawn) | 0 | 50µM | 0 | 0 | 0
COc1ncc2nc(-c3cn(C)c4ccccc34)c(=O)n(C)c2n1 | 0 | - | 0[0.501 µM] | - | -
C1CCN=C(Nc2nn[nH]n2)CC1 | 0 | 7.9µM | ? | 0 | 79µM
CC(C)(C)NC(=O)C(c1ccncc1)N(Cc1cccs1)C(=O)Cn1nnc(-c2ccc(F)cc2)n1 (stereo not drawn) | 0 | 0 | 0 | 0 | 0
CSc1ncc(Cl)c(C(=O)Nc2ccccc2[N+](=O)[O-])n1 | 0 | 0 | 0 | 0 | 0
COc1ccc(CNC(=O)CN2N=C(c3ccccc3)CCC2=O)c(OC)c1 | - | 0 | 0 | 0 | 0
CCOC(=O)c1c(C)oc2nc(C)nc(NCCc3ccc(OCC)c(OCC)c3)c12 | - | 0 | 0 | 0 | 0
Cc1cc(O)c(C=Nc2ccc(N3CCOCC3)cc2)c(C)c1Cl | 0 | 0 | 8.9µM | 0 | ?
Cc1cn(CC(=O)NCc2ccc3c(c2)OCO3)c(=O)[nH]c1=O | - | 0 | - | 0 | -
Cc1c(C(=O)c2ccc(F)cc2F)c2ccccn2c1CCC#N | ? | 0 | 8.9µM | 0 | 18µM
O=C(CSc1nn(-c2ccccc2)c(=S)s1)NC(=O)NCc1ccco1 | 0 | 0 | 14µM | 0 | ?
O=S(=O)(c1ccccc1)c1nc(-c2cccs2)oc1N1CCCCC1 | - | 0 | ? | 0 | 35µM
COCCNC(=S)N(C)C1(c2ccccc2Cl)CCCCC1=O (stereo not drawn) | 0 | 0 | 44.7µM | 0 | 0
COc1ccccc1N1CCN(C(=O)c2ccc(C(C)(C)C)cc2)CC1 | 0 | 3.2µM | 0 | 0 | 0
O=C(CCc1c[nH]c2ccccc12)OCc1cccc([N+](=O)[O-])c1 | 0 | ? | 39.8µM | ? | ?
C[C@@H]1NC(=O)C/C=C\[C@@H](C)[C@@H]2C=C[C@H](O)[C@@H](COC(=O)[C@H](C)NC(=O)C/C=C\[C@@H](C)[C@@H]3C=C[C@H](O)[C@@H](COC1=O)O3)O2 | 0 | - | - | - | -
C[C@H]1Cc2c(-c3ccccc3)nc3c(c2CO1)CN(C(=O)c1cccnc1)CC3 | 0 | - | - | - | -
O=C(NCc1ccco1)c1nc2ccccc2s1 | 0 | 0 | 0[12.7 µM] | 0 | 0
CCSc1nnc(SCC(=O)c2c(N)n(C)c(=O)n(C)c2=O)s1 | - | 0 | 0[0.501 µM] | 0 | 0
COCCn1c(=O)c(CCc2ccccc2)nc2cnc(OCc3ccccc3)nc21 | 0 | - | 0[0.501 µM] | - | -
Cn1c(-c2cc(Br)ccc2O)n[nH]c1=S | 0 | 4.47µM | 0.501µM | ? | 0
O=C(c1[nH]ncc1[N+](=O)[O-])N1CCOCC1 | 0 | 0 | 0 | 0 | 0
CCCCCN1C(=O)/C(=C/c2c(N3CCc4ccccc4C3)nc3ccccn3c2=O)SC1=S | - | 40µM | - | ? | -
C#CCOCCOCCOCCNc1nc(N2CCN(C(=O)[C@H](CCC(=O)O)n3cc(CN)nn3)CC2)nc(N2CCN(C(=O)[C@H](CCCCN)n3cc([C@@H](N)CC(N)=O)nn3)CC2)n1 | - | 56µM | - | 0 | -
SMILES | Sfp inh | JMJD2A Tudor inh | G9a inh | HP1b binding inh | BAZ2B inh
CCCCOc1ccc(C2=NC(c3cccs3)=Nc3ccc(CC)cc3N2)cc1 | - | ? | ? | 0 | ?
COc1ccc(CCNC(=O)Cn2c(=O)c3sccc3n(CC(=O)Nc3cccc(C(F)(F)F)c3)c2=O)cc1OC | - | 0 | 0 | 0 | 0
CCN(CC)C(=O)c1ccc(NS(=O)(=O)c2ccc3[nH]c(=O)[nH]c3c2)cc1 | 0 | 0 | - | 0 | ?
Cc1ccc(C)c(OCCC(=O)OCC(=O)NC2CCCC2)c1 | - | 0 | 0[0.501 µM] | 0 | 0
COc1cc(NS(=O)(=O)c2cccc3nsnc23)cc(OC)c1 | 0 | 45µM | 2µM | 0 | 56µM
C[C@@H](C(=O)NC1CCN(Cc2ccccc2)CC1)N1C(=O)N2CCc3c([nH]c4ccccc34)[C@@]2(C)C1=O | 0 | ? | 0 | 0 | ?
COc1cccc(C(=O)N2CCN(Cc3ccc4c(c3)OCO4)CC2)c1OC | 0 | 7.9µM | ? | 0 | 79µM
Cc1ccc(NC(=O)c2cnc(SCC(=O)N3CCOCC3)n(C)c2=O)cc1 | - | 0 | 0 | 0 | 0
CC1=C(/C=C/C(C)=C/C=C/C(C)=C/C(=O)O)C(C)(C)CCC1 | ? | 0 | 50.1µM! | 0 | ?
Cc1ccccc1Nc1oc(-c2ccccc2)nc1-c1ccccc1 | 0 | - | - | - | -
C(=N\c1nccs1)/Nc1nccs1 | 0 | 35.5µM | 28.2µM | 0 | 79.4µM
C/C=C/OC(=O)NC(c1cccc(C)c1)[C@@]1(C(=O)OCC)CCCC1=O (stereo partly drawn) | 0 | - | - | - | -
O=C(Cn1nc(-c2ccccc2)c2ccccc2c1=O)NCC1CCCO1 (stereo not drawn) | 0 | 0 | 0 | 0 | 0
Cc1ccc(Nc2ccc(N)cc2S(=O)(=O)O)cc1 | 0 | 0 | 32µM | 0 | ?
O=C(CSc1nn(-c2ccccc2)c(=S)s1)Nn1cnnc1 | 0 | 0 | 0 | 0 | 0
Cc1ccc2c(c1)N(C)/C(=C/c1cccc[n+]1C)S2 | 0 | ? | 6.3µM | 0 | ?
CCOC(=O)C1=C(CSc2nc(-c3ccccc3)ccc2C#N)OC(N)=C(C#N)C1c1cccnc1 (stereo not drawn) | 56.2µM | 0 | 39.8µM | 0 | 0
COC(=O)c1ccc(C2C(C(=O)c3ccc(C)o3)=C(O)C(=O)N2c2cc(C)on2)cc1 (stereo not drawn) | 0 | 0 | 50.1µM | 0 | 0
COC(=O)CSC1=C(C#N)C(=O)NC(c2ccccc2)S1 (stereo not drawn) | 31.6µM | ? | ? | 0 | 50.1µM
Cc1ccc(CSc2cn(CC(=O)N3CCCCCC3)c3ccccc23)cc1 | - | 0 | 0 | 0 | 0
O=c1cc(CN2CCN(S(=O)(=O)c3ccccc3)CC2)nc2ccc(Cl)cn12 | - | 0 | 0[0.501 µM] | 0 | 0
C=CCc1ccc(OCCCOc2ccc(C(=O)O)cc2)c(OC)c1 | 0 | 0 | 0 | 0 | 0
CCOC(=O)C(C(C)=O)c1c(Br)c(O)c(O)c2c(C(=O)c3ccc(C)cc3)coc12 (stereo not drawn) | 13µM | ? | ? | ? | 40µM
Cc1cc(N2CCN(c3ccccc3Cl)CC2)n2cc(-c3ccccc3)nc2n1 | ? | ? | 50µM | 0 | ?
O=C(NCc1n[nH]c(=S)n1-c1cccc(C(F)(F)F)c1)c1ccc(S(=O)(=O)N2CCCCC2)cc1 | ? | 0 | 8.9µM | 0 | 0
SMILES | Sfp inh | JMJD2A Tudor inh | G9a inh | HP1b binding inh | BAZ2B inh
CCOC(=O)N1CCN(C(=O)c2ccc3c(=O)n(-c4ccccc4F)c(=S)[nH]c3c2)CC1 | 0 | 0 | 50µM | 0 | 0
O=C(N/N=C/c1cc([N+](=O)[O-])ccc1O)c1cccc(N2CCCC2=O)c1 | 0 | 31.6µM | 0 | 0 | 20µM
CCn1cc(CN2CCc3c([nH]c4ccccc34)C2c2ccc(F)c(OC)c2)c(C)n1 (stereo not drawn) | 0 | ? | 45µM | ? | 22µM
CC(=O)Nc1cc2c(=O)n(Cc3ccccc3)c(C)nc2cc1N1CCOCC1 | 0 | 0 | 50.1µM | 0 | ?
CCCCn1c(=O)[nH]c(=O)c2c1nc(-c1ccc3ccccc3c1)n2CC | 0 | 0 | 0 | 0 | 0
CCOC(=O)C(=CN=C(N)Nc1nc2ccccc2o1)C(=O)OCC | 0 | 0 | 0 | 0 | 0
Brc1ccc(-c2nnc(-c3ccccc3Br)o2)cc1 | 50.1µM | 0 | 0 | 0 | 0
CN(C)CCCN1c2ccccc2Sc2ccccc21 | 0 | 0 | 45µM! | 0 | ?
